Experimental data reported in PubChem BioAssay (NCATS).
Inconclusive results are not listed. Active and inactive are the calls of the source. Unless noted, calls come from the whole dose curve; as a rule, active = well fitted curve in the direction sought with a large enough effect; inconclusive = small, poorly fitted or top-dose-only effect, or another doubt; inactive = no such curve, though single readings can be large; an effect the other way counts as inactive or inconclusive.

How the values were obtained:
[1] = target: Aldehyde dehydrogenase, mitochondrial (Homo sapiens) (UniProt P05091); test: qHTS for Inhibitors of the Aldehyde Dehydrogenase Family (ALDH2) Confirmatory screens (AID 2061303; active = well fitted inhibition curve with a large enough effect; title and protocol of this record describe different tests; note: nearly all actives have a fitted effect of over 45% in size; note: potency is the fitted concentration of half-maximal effect)
[2] = qHTS for Inhibitors of the Aldehyde Dehydrogenase Family (ALDH1A2, ALDH1A3, ALDH2, ALDH3A1) (AID 2061307); note: nearly all actives have a fitted effect of over 50% in size; for Potency: test system not described further here; potency is the fitted concentration of half-maximal effect
[3] = target: Retinal dehydrogenase 2 (Homo sapiens) (UniProt O94788); test: qHTS for Inhibitors of the Aldehyde Dehydrogenase Family (ALDH1A2) Confirmation screens (AID 2061314); note: nearly all actives have a fitted effect of over 65% in size; note: potency is the fitted concentration of half-maximal effect
[4] = target: Aldehyde dehydrogenase 1A1 (Homo sapiens) (UniProt P00352); test: qHTS for Inhibitors of the Aldehyde Dehydrogenase Family (ALDH1A1) Confirmatory screens (AID 2061316); note: nearly all actives have a fitted effect of over 65% in size; note: potency is the fitted concentration of half-maximal effect
[5] = target: Retinaldehyde dehydrogenase 3 (Homo sapiens) (UniProt P47895); test: qHTS for Inhibitors of the Aldehyde Dehydrogenase Family (ALDH1A3) Primary screen (AID 2061315); note: potency is the fitted concentration of half-maximal effect
[6] = target: Aldehyde dehydrogenase, mitochondrial (Homo sapiens) (UniProt P05091); test: qHTS for Inhibitors of the Aldehyde Dehydrogenase Family (ALDH2) Primary screen (AID 2061308); note: nearly all actives have a fitted effect of over 55% in size; note: potency is the fitted concentration of half-maximal effect
[7] = target: Retinaldehyde dehydrogenase 3 (Homo sapiens) (UniProt P47895); test: qHTS for Inhibitors of the Aldehyde Dehydrogenase Family (ALDH1A3) Confirmatory screens (AID 2061311); note: nearly all actives have a fitted effect of over 60% in size; note: potency is the fitted concentration of half-maximal effect
[8] = target: Retinaldehyde dehydrogenase 3 (Homo sapiens) (UniProt P47895); test: qHTS for Inhibitors of the Aldehyde Dehydrogenase Family (ALDH1A3) Validation screen (AID 2061312); note: nearly all actives have a fitted effect of over 45% in size

Measured: Potency

CCOc1ccc(-c2cc(C(=O)NCCc3ccc(C)cc3)c3ccccc3n2)cc1
inactive: [1] | [2] | [3] | [4]

COc1ccc(C2N(Cc3ccccc3)C(=O)c3ccccc3N2C)cc1COc1ccc(NC(C)=O)cc1 (centres undefined)
inactive: [1] | [5]
active: [2] 10.1 µM

NC(=O)C1CCN(c2nc(-c3ccc(F)cc3)cs2)CC1
inactive: [1] | [6] | [7] | [3] | [5]

Cc1c(C(=O)N(C)CC2CCCO2)[nH]c2c1C(=O)CC(c1ccco1)C2 (centres undefined)
active: [7] 15.9 µM | [3] 12.7 µM
inactive: [1] | [6]

O=S1(=O)N=C(Oc2ccccc2Br)c2ccccc21
inactive: [1] | [2] | [5]

O=C(O)c1ccc(-n2cccc2/C=C2\SC(=O)N(Cc3cccc(Cl)c3)C2=O)cc1
active: [1] 11.3 µM | [2] 1.79 µM | [4] 7.98 µM
inactive: [5]

O=C(OCC#CCSc1nnc(-c2ccco2)o1)c1ccc(F)cc1
active: [1] 15.9 µM | [4] 8.96 µM
inactive: [2] | [5]

Cc1ccc(C(=O)NC2CCN(Cc3cccc(-c4cccc(C)c4)c3)CC2)cc1
inactive: [1] | [2] | [3] | [4]

N#Cc1cccc(N2CCN(Cc3ccc(F)c(Cl)c3F)CC2)n1
active: [1] 15.8 µM | [2] 4.58 µM | [4] 14.5 µM

O=C(Nc1cncc(O)c1)c1cccs1
inactive: [6] | [5]
active: [1] 12.7 µM | [7] 12.7 µM | [3] 2.25 µM

O=C(O)c1ccccc1SC1=NS(=O)(=O)c2ccccc21
inactive: [1] | [2] | [3] | [5] | [4]

COc1cc2c(cc1O)C(c1ccc(O)cc1)C(C)C(C)C2 (centres undefined)
inactive: [1] | [6]

C[C@H]1[C@H](/C=C/c2ccc(-c3ccccc3C#N)cn2)[C@@H]2[C@@H](C)OC(=O)[C@@H]2C[C@@H]1C
active: [4] 1.27 µM
not listed: [2]
inactive: all other assays above

N#Cc1cccc(NC(=S)N[C@H]2CO[C@H]3[C@@H]2OC[C@@H]3n2nnnc2Oc2cccc(N3CCOCC3)c2)c1
active: [2] 6.31 µM | [4] 10.2 µM
inactive: [1] | [3]

C#Cc1nc(Nc2cccc(Cl)c2)nc(NC2CCCC2)n1
inactive: [6] | [5]
active: [1] 31.6 µM | [7] 14.1 µM | [3] 8.91 µM

Cc1cc(-c2nnc3n2CCCCC3)c(C)n1-c1ccc(Br)cc1
inactive: [1] | [2] | [5]
active: [4] 12.7 µM

Oc1cc(NCCc2cccnc2)cc2cccnc12
inactive: [1] | [6] | [3]
active: [7] 0.4 µM

Cc1ccc2nc3sc(C(=O)N4CCN(C)CC4)cc3cc2c1
inactive: [1] | [6]
active: [7] 22.5 µM | [3] 10.1 µM

O=C1c2ccccc2NC(c2ccc(-c3ccccc3F)o2)N1O (centres undefined)
active: [1] 11.3 µM | [6] 8.91 µM | [3] 25.2 µM
inactive: [7] | [5]

COc1cccc(-c2no[n+]([O-])c2C#N)c1
active: [3] 10.1 µM
not listed: [2] | [8]
inactive: all other assays above

CCc1nc2c(sc3nc4c(cc32)COC(C)(C)C4)c(=O)n1Cc1ccco1
inactive: [6]
active: [1] 6.34 µM | [7] 7.98 µM | [3] 7.12 µM | [4] 0.634 µM

Cc1cnc(-c2ccccc2C(C)C)nc1NCC1CN(c2cccnc2)C1
inactive: [6] | [5]
active: [1] 11.3 µM | [7] 11.3 µM | [3] 2.52 µM | [4] 8.96 µM

Cc1c(P(=O)(c2ccccc2)c2ccccc2)c2ccccc2n1C
inactive: [1] | [6] | [3] | [5]
active: [7] 7.12 µM | [4] 10.1 µM

Cc1cc(C)nc(NC(=S)N2CCN(c3cccc4ccncc34)CC2)c1
active: [1] 12.7 µM | [6] 3.16 µM | [7] 11.3 µM | [3] 10.1 µM | [4] 4 µM

NC(=O)C1CCN(c2nc(-c3ccc(Cl)cc3)cs2)CC1
not listed: [2] | [8]
inactive: all other assays above

CCOc1ccccc1-c1nnc2n1N=C(c1cccc(OC)c1)CS2
inactive: [1] | [6] | [7] | [3] | [5]

O=C1CC(c2ccccc2)CC2=C1C1(CCCC1)N=C(Nc1nc3ccccc3o1)N2 (centres undefined)
not listed: [2] | [8]
inactive: all other assays above

FC(F)(F)c1cc(-c2ccc(CNc3nc(-c4ccncc4)nc4ccccc34)cc2)ccn1
inactive: [6] | [5]
active: [1] 8.91 µM | [7] 2.52 µM | [3] 10 µM

N#Cc1cc(C2=Nc3ccc(Br)cc3NC(=O)C2)ccn1
not listed: [2] | [8]
inactive: all other assays above

Cc1cc(C)nc(NC(=S)N2CCN(c3ccc4nsnc4c3)CC2)c1
active: [1] 8.96 µM | [6] 7.94 µM | [7] 1.13 µM | [3] 6.34 µM | [4] 1.79 µM

O=C(Nc1ncc([N+](=O)[O-])s1)c1ccccc1O
active: [1] 28.2 µM | [7] 0.449 µM | [5] 2 µM
inactive: [6]

O=C1Nc2ccccc2/C1=C\c1ccc(O)c(F)c1
inactive: [5] | [4]
active: [1] 0.224 µM | [6] 2.51 µM | [7] 15.8 µM | [3] 5.65 µM

NC(=O)C1CCN(c2ncc(-c3cccc(N4CCCC4)c3)s2)CC1
active: [1] 12.7 µM | [7] 7.98 µM | [3] 11.3 µM | [4] 3.57 µM
inactive: [6] | [5]

NC(=O)N1CCN(c2nc(-c3ccc(Br)cc3)cs2)CC1
not listed: [2] | [8]
inactive: all other assays above

N#CN1CCC(NS(=O)(=O)c2ccc(F)cc2)CC1
not listed: [2] | [8]
inactive: all other assays above

COc1ccc(C2=Nn3c(nnc3-c3ccccc3O)SC2)cc1
inactive: [1] | [6] | [7] | [3] | [5]

O=S(=O)(Nc1ccc(O)c2ncccc12)c1ccccc1F
active: [1] 4.49 µM | [7] 2.25 µM | [3] 2.83 µM | [4] 2.01 µM
inactive: [6]

NC(=O)C1CCN(c2ncc(-c3cccc(N4CCOCC4)c3)s2)CC1
active: [4] 6.34 µM
not listed: [2] | [8]
inactive: all other assays above

O=S(=O)(Nc1cc(O)cc2cccnc12)c1ccc(Cl)s1
active: [1] 8.96 µM | [6] 0.631 µM | [7] 0.504 µM | [3] 2.01 µM | [4] 4 µM

CN1CCN(c2cccc(CNc3nn4c(=O)c5ccccc5nc4s3)c2)CC1
active: [3] 25.2 µM
inactive: [1] | [6] | [7] | [5]

Cc1ccc(S(=O)(=O)c2ccc([N+](=O)[O-])cn2)cc1
active: [1] 2 µM | [6] 2 µM | [7] 4.47 µM | [3] 1.13 µM | [4] 0.634 µM

Cc1ccc(-c2no[n+]([O-])c2C#N)cc1
inactive: [1] | [6] | [7] | [5]

CCOC(=O)C1CCN(c2nc(-c3ccc(Br)cc3)cs2)CC1
not listed: [2] | [8]
inactive: all other assays above

Cc1noc(C)c1N[S+](=O)([O-])c1ccc(NC(=O)Cc2ccc(Cl)c(Cl)c2)cc1
active: [1] 7.08 µM | [7] 6.31 µM
inactive: [6] | [5]

CC(C)(C)OC(=O)NC1CCN(c2nc(-c3ccc(Br)cc3)cs2)CC1
not listed: [2] | [8]
inactive: all other assays above

COc1ccc([N+](=O)[O-])c(S(=O)(=O)c2ccccc2)n1
active: [1] 17.8 µM | [6] 4.47 µM | [7] 5.65 µM | [3] 15.8 µM | [4] 2.01 µM

O=C(Nc1cncc(NC(=O)c2cccs2)c1)c1cccs1
active: [7] 28.3 µM
not listed: [2] | [8]
inactive: all other assays above

O=C(CN1C(=O)CC(c2ccco2)Sc2ccccc21)Nc1ccccc1F (centres undefined)
active: [4] 2.52 µM
not listed: [2] | [8]
inactive: all other assays above

O=C(/C=C/c1ccc([N+](=O)[O-])o1)Nc1cccc([S+](=O)([O-])Nc2ccccc2F)c1
inactive: [1] | [6] | [7] | [5]
active: [3] 7.98 µM | [4] 7.98 µM

O=C1CCCC2=C1C(c1[nH]ncc1Cl)NC(=NCc1ncc[nH]1)N2 (centres undefined)
not listed: [2] | [8]
inactive: all other assays above

CCOC(=O)c1c(-c2ccccc2)no[n+]1[O-]
inactive: [1] | [6] | [7] | [5]

CS(=O)(=O)c1ccc(C(=O)OCC(=O)N2Cc3ccccc3C2)cc1[N+](=O)[O-]
active: [7] 28.2 µM | [3] 7.98 µM
inactive: [1] | [6] | [5]

COc1cc(O)c(C(CC(=O)N2CCCC(C(C)C)C2)c2ccc3c(c2)OCO3)c(OC)c1 (centres undefined)
inactive: [1] | [6] | [7] | [3] | [5]

COc1ccc([N+](=O)[O-])c(S(=O)(=O)c2ccc(Cl)cc2)n1
active: [1] 5.04 µM | [6] 1.78 µM | [7] 10 µM | [3] 15.8 µM | [4] 1.27 µM

CC(=O)NC(c1ccco1)c1cc(Cl)c2ccc(N3CCCCC3)nc2c1O (centres undefined)
inactive: [6] | [5]
active: [1] 10.1 µM | [7] 11.3 µM | [3] 1.59 µM | [4] 2.25 µM

O=C1Nc2ccccc2/C1=C\c1ccc(C(=O)O)cc1
not listed: [2] | [8]
inactive: all other assays above

Brc1ccc(-c2csc(N3CCC(c4nn[nH]n4)CC3)n2)cc1
inactive: [1] | [6] | [7] | [3] | [5]

Cc1cnc(-c2ccccc2C(C)O)nc1NCC1CCN(c2cccnc2)CC1 (centres undefined)
active: [3] 12.7 µM
inactive: [1] | [6] | [7] | [5]
